Laboratory results as given in article PMC7862700, “An all-to-all approach to the identification of sequence-specific readers for epigenetic DNA modifications on cytosine”.

What was measured:
Assay in all cases: DAPPL (digital affinity profiling via proximity ligation, sequencing); 10 mM Tris-HCl pH 7.5, 50 mM NaCl, 1 mM DTT, 4% glycerol, room temperature, 30 min; GST-TFs on glutathione beads, 16-mer random dsDNA library, 0.1% formaldehyde crosslink after washing; high values mean tight binding
[1] = biological target: T1, FEV (Homo sapiens, UniProt Q99581 1-238); conditions: protein: recombinant; tags: N-terminal GST; dsDNA, one strand shown
T1 sequence: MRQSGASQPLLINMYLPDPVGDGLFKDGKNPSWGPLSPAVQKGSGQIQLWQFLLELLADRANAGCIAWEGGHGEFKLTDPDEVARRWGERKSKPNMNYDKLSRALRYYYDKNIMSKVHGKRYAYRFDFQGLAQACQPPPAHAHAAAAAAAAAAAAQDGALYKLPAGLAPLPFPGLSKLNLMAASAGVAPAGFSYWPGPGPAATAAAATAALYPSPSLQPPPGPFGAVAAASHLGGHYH
Method in brief: (§1)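 Sequencing on an Illumina NextSeq500 followed washing, crosslinking with 0.1% formaldehyde, proximity ligation (BsaI/T4 ligase, 1 h, 37 °C) and PCR amplification of pools that had been incubated for 30 min at room temperature with 200 nmole of a random double-stranded 16-mer DNA library in Tris/NaCl/DTT/glycerol buffer. Each pool held DNA-barcoded human transcription factors, expressed in yeast as GST fusions and captured on glutathione beads, plus a tag-only sample. Binding signal is a hexamer's read frequency for a factor divided by its frequency in the tag-only sample.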

[2] = biological target: ETV5 (Homo sapiens, UniProt P41161 1-510); conditions: protein: recombinant; tags: N-terminal GST; dsDNA, one strand shown
Method in brief: as §1

[3] = biological target: HSF1 (Homo sapiens, UniProt Q00613 1-529); conditions: protein: recombinant; tags: N-terminal GST; chain copies: 3; dsDNA, one strand shown
Method in brief: as §1

[4] = biological target: T2, SPIC (Homo sapiens, UniProt Q8N5J4 1-248); conditions: protein: recombinant; tags: N-terminal GST; dsDNA, one strand shown
T2 sequence: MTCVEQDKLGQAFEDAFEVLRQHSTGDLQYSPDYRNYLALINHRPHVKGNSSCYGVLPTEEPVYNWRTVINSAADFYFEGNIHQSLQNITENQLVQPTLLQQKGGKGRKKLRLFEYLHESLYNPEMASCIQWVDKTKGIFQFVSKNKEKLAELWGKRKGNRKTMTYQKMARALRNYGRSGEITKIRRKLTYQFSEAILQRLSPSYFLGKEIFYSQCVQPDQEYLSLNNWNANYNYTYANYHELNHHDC
Method in brief: as §1

[5] = biological target: ELF4 (Homo sapiens, UniProt Q99607 1-663); conditions: protein: recombinant; tags: N-terminal GST; dsDNA, one strand shown
Method in brief: as §1

[6] = biological target: T3, ELK4 (Homo sapiens, UniProt P28324-2 1-405); conditions: protein: recombinant; tags: N-terminal GST; dsDNA, one strand shown
T3 sequence: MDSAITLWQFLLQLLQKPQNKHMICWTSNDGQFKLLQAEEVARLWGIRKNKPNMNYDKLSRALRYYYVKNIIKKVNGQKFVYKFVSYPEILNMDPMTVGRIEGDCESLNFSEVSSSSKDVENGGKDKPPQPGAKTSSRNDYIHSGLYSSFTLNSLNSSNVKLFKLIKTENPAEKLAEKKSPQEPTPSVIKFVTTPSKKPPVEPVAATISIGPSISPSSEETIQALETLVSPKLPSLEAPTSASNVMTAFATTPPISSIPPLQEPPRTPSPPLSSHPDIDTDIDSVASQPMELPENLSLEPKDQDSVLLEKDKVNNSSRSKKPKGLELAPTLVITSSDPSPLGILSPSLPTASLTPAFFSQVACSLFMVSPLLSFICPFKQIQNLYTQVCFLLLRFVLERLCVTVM
Method in brief: as §1

[7] = biological target: T4, ETV2 (Homo sapiens, UniProt O00321 1-342); conditions: protein: recombinant; tags: N-terminal GST; dsDNA, one strand shown
T4 sequence: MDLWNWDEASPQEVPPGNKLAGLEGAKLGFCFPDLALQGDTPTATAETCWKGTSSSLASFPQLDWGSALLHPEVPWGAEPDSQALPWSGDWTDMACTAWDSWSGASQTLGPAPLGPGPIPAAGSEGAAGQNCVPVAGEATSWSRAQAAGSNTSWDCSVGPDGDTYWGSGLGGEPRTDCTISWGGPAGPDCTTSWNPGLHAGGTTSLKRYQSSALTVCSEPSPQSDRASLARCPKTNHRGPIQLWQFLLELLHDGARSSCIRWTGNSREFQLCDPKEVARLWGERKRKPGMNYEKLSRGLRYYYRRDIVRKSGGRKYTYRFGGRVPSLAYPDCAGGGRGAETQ
Method in brief: as §1

[8] = biological target: T5, ELF3 (Homo sapiens, UniProt P78545 1-371); conditions: protein: recombinant; tags: N-terminal GST; dsDNA, one strand shown
T5 sequence: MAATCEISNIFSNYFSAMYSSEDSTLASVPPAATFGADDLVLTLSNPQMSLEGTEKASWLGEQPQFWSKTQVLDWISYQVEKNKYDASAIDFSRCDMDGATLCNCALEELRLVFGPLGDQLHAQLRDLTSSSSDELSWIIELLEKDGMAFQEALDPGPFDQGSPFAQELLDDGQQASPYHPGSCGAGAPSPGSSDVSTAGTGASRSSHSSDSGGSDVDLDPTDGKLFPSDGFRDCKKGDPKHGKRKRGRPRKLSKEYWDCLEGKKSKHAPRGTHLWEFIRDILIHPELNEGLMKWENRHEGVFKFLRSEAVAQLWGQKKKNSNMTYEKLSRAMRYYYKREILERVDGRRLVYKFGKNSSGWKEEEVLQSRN
Method in brief: as §1

[9] = biological target: CRX (Homo sapiens, UniProt O43186 1-299); conditions: protein: recombinant; tags: N-terminal GST; dsDNA, one strand shown
Method in brief: as §1

[10] = biological target: ETV1 (Homo sapiens, UniProt P50549 1-477); conditions: protein: recombinant; tags: N-terminal GST; dsDNA, one strand shown
Method in brief: as §1

[11] = biological target: T6, ERF (Homo sapiens, UniProt P50548 1-548); conditions: protein: recombinant; tags: N-terminal GST; dsDNA, one strand shown
T6 sequence: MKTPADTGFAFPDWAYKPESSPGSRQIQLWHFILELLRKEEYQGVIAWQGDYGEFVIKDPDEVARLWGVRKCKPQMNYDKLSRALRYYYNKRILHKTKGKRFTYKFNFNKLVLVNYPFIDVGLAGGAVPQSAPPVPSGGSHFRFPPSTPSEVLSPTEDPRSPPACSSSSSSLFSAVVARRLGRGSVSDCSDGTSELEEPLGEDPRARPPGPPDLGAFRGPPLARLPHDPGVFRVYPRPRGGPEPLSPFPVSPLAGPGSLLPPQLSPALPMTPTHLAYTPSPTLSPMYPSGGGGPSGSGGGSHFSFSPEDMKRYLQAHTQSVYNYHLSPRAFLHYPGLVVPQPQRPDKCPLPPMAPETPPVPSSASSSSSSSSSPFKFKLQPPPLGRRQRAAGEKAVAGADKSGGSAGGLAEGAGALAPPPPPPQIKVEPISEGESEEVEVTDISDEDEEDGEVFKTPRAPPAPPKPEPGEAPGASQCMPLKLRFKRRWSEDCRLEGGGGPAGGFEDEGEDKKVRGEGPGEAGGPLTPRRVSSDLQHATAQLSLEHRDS
Method in brief: as §1

[12] = biological target: T7, ETV3L (Homo sapiens, UniProt Q6ZN32 1-361); conditions: protein: recombinant; tags: N-terminal GST; dsDNA, one strand shown
T7 sequence: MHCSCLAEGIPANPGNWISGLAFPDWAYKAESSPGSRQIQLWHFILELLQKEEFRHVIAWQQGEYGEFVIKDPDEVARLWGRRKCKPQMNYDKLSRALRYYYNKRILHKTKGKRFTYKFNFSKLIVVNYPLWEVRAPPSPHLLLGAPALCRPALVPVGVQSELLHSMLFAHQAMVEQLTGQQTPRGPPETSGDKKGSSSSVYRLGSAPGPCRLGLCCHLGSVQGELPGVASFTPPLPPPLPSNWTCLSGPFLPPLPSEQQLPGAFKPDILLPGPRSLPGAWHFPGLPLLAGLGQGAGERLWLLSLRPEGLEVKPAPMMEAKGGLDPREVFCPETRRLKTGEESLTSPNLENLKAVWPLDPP
Method in brief: as §1

[13] = biological target: T8, ETS2 (Homo sapiens, UniProt P15036 1-469); conditions: protein: recombinant; tags: N-terminal GST; dsDNA, one strand shown
T8 sequence: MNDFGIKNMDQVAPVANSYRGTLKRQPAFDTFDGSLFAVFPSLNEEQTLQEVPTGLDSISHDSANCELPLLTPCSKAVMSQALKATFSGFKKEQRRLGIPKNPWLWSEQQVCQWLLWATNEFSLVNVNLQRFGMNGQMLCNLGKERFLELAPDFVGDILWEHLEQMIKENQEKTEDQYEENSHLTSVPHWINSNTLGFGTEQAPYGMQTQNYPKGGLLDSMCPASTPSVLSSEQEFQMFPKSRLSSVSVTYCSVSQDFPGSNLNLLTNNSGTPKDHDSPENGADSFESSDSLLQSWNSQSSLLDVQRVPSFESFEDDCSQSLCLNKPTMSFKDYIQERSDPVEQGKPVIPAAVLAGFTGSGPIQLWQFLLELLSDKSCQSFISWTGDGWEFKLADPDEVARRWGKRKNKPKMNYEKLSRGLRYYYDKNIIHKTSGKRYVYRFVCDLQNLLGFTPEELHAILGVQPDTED
Method in brief: as §1

[14] = biological target: T9, SPDEF (Homo sapiens, UniProt O95238 1-335); conditions: protein: recombinant; tags: N-terminal GST; dsDNA, one strand shown
T9 sequence: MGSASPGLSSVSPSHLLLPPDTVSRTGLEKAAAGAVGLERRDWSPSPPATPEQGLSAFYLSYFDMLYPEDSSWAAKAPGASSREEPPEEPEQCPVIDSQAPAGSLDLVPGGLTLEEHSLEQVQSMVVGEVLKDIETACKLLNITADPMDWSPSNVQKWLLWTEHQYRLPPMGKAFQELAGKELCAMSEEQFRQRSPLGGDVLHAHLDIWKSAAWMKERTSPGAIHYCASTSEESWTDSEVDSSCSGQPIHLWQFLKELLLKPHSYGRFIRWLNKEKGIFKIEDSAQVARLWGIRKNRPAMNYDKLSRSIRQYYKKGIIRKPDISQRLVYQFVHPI
Method in brief: as §1

[15] = biological target: T10, ETV7 (Homo sapiens, UniProt Q9Y603 1-341); conditions: protein: recombinant; tags: N-terminal GST; dsDNA, one strand shown
T10 sequence: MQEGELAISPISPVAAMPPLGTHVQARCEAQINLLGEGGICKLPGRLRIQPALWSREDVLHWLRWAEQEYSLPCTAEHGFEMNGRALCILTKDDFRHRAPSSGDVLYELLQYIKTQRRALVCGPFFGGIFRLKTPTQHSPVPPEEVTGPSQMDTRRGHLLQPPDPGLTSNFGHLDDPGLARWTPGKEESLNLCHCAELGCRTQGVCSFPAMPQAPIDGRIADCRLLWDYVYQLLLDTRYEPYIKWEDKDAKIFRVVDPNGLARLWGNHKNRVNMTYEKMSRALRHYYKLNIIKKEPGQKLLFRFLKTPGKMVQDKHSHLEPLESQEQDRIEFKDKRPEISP
Method in brief: as §1

[16] = biological target: T11, ELF5 (Homo sapiens, UniProt Q9UKW6-2 1-255); conditions: protein: recombinant; tags: N-terminal GST; dsDNA, one strand shown
T11 sequence: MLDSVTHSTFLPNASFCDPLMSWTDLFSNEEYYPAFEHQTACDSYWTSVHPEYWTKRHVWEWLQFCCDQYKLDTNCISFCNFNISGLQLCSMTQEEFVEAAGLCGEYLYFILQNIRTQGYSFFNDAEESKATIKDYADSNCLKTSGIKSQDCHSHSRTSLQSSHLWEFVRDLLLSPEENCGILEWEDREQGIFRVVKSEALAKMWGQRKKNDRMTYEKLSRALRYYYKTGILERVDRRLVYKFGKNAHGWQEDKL
Method in brief: as §1

[17] = biological target: T12, ETV3 (Homo sapiens, UniProt P41162-2 1-143); conditions: protein: recombinant; tags: N-terminal GST; dsDNA, one strand shown
T12 sequence: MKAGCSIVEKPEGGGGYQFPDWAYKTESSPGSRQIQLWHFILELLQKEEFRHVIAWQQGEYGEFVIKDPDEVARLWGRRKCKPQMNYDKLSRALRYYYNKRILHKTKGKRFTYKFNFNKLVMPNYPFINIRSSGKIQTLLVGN
Method in brief: as §1

[18] = biological target: ETV6 (Homo sapiens, UniProt P41212 1-452); conditions: protein: recombinant; tags: N-terminal GST; dsDNA, one strand shown
Method in brief: as §1

CRX, sequence (O43186 whole entry): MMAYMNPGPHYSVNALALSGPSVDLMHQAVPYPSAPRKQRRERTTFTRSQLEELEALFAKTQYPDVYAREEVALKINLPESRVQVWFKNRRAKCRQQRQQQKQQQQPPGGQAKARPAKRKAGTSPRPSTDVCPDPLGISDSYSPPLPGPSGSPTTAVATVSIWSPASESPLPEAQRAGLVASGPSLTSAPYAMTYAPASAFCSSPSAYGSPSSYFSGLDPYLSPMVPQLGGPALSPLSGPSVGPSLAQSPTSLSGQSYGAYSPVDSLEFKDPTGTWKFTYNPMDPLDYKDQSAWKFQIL
ETV1, sequence (P50549 whole entry): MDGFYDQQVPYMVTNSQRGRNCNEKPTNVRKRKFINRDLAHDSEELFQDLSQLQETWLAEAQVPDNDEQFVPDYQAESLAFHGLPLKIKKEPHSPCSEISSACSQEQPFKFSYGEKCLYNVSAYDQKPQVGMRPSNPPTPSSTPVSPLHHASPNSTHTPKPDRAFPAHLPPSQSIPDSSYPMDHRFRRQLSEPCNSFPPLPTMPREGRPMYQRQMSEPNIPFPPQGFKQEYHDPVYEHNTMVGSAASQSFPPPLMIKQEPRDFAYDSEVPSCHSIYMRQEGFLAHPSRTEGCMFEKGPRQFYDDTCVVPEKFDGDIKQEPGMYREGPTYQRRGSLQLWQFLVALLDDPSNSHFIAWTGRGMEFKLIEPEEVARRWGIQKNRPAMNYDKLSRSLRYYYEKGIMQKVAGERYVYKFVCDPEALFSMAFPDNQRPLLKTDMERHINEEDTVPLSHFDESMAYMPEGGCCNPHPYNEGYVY
HSF1, sequence (Q00613 whole entry): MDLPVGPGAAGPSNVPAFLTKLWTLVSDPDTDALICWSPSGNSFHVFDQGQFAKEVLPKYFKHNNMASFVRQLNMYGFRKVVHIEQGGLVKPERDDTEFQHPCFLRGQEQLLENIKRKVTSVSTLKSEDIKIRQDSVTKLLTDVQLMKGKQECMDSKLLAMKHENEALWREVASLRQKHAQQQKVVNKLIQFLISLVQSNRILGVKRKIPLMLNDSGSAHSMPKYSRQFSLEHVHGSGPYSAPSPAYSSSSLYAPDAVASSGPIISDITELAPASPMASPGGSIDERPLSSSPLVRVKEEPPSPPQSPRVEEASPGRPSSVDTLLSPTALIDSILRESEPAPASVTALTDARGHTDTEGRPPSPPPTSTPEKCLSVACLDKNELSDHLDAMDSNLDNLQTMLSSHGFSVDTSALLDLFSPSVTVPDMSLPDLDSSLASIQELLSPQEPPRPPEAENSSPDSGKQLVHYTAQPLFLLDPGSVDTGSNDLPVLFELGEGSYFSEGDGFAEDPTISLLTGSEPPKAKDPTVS
ETV6, sequence (P41212 whole entry): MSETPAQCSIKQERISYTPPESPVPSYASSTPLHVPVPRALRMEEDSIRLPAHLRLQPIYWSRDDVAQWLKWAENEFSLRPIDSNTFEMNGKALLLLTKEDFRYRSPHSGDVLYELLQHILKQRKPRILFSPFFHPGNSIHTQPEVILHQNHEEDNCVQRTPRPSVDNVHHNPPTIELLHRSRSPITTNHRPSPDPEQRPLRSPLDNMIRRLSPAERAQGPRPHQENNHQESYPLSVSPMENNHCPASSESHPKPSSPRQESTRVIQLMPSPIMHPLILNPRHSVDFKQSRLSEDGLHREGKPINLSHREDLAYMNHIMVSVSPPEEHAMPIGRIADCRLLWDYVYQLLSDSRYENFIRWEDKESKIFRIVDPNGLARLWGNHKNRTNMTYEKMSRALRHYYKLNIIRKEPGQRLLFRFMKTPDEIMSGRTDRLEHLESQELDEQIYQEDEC
ELF4, sequence (Q99607 whole entry): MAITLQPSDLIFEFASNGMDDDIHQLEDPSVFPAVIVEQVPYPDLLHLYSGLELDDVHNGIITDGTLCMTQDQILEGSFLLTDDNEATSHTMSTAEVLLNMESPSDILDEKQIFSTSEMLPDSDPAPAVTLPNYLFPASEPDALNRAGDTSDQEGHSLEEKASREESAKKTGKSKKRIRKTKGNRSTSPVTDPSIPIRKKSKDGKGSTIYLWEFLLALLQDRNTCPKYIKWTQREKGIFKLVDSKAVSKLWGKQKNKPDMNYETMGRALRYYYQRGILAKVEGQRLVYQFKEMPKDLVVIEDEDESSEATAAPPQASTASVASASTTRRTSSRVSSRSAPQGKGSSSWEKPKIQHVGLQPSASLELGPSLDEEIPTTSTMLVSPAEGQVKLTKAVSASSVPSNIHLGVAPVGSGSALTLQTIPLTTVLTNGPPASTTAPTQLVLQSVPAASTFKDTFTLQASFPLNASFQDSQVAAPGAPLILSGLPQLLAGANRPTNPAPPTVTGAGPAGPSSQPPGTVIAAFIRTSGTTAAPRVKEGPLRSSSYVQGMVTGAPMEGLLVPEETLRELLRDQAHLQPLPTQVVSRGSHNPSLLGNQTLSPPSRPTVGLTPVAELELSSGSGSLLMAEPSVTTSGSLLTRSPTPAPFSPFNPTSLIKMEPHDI
ETV5, sequence (P41161 whole entry): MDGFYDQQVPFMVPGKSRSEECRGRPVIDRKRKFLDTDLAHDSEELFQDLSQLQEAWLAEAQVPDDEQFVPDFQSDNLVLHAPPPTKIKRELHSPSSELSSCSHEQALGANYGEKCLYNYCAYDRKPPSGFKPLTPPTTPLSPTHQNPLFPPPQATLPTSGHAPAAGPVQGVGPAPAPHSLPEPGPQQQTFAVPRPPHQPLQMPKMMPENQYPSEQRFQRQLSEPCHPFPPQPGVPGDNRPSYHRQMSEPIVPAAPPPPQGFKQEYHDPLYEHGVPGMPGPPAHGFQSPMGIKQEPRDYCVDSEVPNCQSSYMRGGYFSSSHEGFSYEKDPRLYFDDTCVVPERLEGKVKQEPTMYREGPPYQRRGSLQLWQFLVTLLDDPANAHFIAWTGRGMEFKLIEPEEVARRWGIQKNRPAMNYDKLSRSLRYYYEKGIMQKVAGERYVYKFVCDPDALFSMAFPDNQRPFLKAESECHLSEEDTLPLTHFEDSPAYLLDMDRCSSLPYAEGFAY

Q: What does the source list for CAAAAA?
A: binding signal [1]: 1.2 fold enrichment (6-mer frequency, TF over GST control); binding signal [2]: 1.15 fold enrichment (6-mer frequency, TF over GST control); binding signal [3]: 1.08 fold enrichment (6-mer frequency, TF over GST control); binding signal [4]: 1.01 fold enrichment (6-mer frequency, TF over GST control); binding signal [5]: 1.18 fold enrichment (6-mer frequency, TF over GST control); binding signal [6]: 1.13 fold enrichment (6-mer frequency, TF over GST control); binding signal [7]: 1.17 fold enrichment (6-mer frequency, TF over GST control); binding signal [8]: 1.12 fold enrichment (6-mer frequency, TF over GST control); binding signal [9]: 1.02 fold enrichment (6-mer frequency, TF over GST control); binding signal [10]: 1.22 fold enrichment (6-mer frequency, TF over GST control); binding signal [11]: 1.15 fold enrichment (6-mer frequency, TF over GST control); binding signal [12]: 1.15 fold enrichment (6-mer frequency, TF over GST control); binding signal [13]: 1.12 fold enrichment (6-mer frequency, TF over GST control); binding signal [14]: 1.07 fold enrichment (6-mer frequency, TF over GST control); binding signal [15]: 1.1 fold enrichment (6-mer frequency, TF over GST control); binding signal [16]: 1.07 fold enrichment (6-mer frequency, TF over GST control); binding signal [17]: 1.12 fold enrichment (6-mer frequency, TF over GST control); binding signal [18]: 1.12 fold enrichment (6-mer frequency, TF over GST control)
